# Autofluor counter: compound fluorescence in toxin protease inhibitor counterscreen; compound autofluorescence counterscreen, microsphere flow cytometry; active compounds read high; fluorescence intensity (no concentration beside the values); 3.1% of 360,000 active; AID 624483; in the data active = fluorescence intensity above about 16000; inconclusive = no clear call, values can overlap the other calls
# BoNT-A LC inh2: BoNT/A light chain protease inhibitors, primary screen, biochemical, flow cytometry, MLPCN library | Botulinum neurotoxin type A light chain protease (Clostridium botulinum A str. ATCC 3502) | multiplex microsphere protease substrate cleavage | inhibition, % at 10 µM | 0.17% of 360,000 active | AID 588499, 2011; in the data active = inhibition above about 30%; inconclusive = no clear call, values can overlap the other calls; note: plate controls were buffer without enzyme for full effect and enzyme alone for no effect
# Anthrax LF prot: Bacillus anthracis LF protease inhibitors, primary screen, biochemical, multiplex microsphere, MLPCN library. Lethal factor (Bacillus anthracis), P15917. multiplex microsphere protease cleavage assay. inhibition, % at 10 µM. 0.12% of 360,000 active; in the data active = inhibition above about 30%; inconclusive = no clear call, values can overlap the other calls; note: plate controls were buffer without enzyme for full effect and enzyme alone for no effect
# Target sequence (P15917 whole entry, looked up): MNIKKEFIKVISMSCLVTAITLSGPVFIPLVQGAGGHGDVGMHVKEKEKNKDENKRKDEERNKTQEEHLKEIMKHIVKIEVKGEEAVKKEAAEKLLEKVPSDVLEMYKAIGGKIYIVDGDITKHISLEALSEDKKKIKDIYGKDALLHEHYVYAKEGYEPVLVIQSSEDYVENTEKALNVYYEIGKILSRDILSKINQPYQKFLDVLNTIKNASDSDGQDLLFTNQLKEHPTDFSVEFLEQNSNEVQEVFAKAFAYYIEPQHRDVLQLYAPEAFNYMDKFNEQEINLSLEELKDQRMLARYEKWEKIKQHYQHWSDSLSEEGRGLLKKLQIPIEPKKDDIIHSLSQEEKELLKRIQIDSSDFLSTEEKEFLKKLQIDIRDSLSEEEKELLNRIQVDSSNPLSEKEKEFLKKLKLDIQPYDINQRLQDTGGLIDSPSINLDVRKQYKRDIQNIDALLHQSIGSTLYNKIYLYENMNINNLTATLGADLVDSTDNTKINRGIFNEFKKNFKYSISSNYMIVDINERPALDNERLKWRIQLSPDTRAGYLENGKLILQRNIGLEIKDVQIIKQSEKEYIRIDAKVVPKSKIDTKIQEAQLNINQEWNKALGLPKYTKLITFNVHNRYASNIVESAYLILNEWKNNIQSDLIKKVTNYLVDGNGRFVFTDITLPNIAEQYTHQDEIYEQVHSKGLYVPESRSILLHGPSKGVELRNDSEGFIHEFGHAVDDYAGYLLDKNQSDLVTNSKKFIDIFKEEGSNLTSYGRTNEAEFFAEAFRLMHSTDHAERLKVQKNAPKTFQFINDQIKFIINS
# BoNT F protease: BoNT/F light chain protease inhibitors, primary screen, biochemical, flow cytometry, MLPCN library | Multiplex microsphere protease cleavage assay | AID 588497, 2011 | 0.22% of 360,000 active | inhibition, % at 10 µM | Botulinum neurotoxin type F light chain protease (Clostridium botulinum); in the data active = inhibition above about 35%, passing the limit was not always enough; inconclusive = no clear call, values can overlap the other calls; note: plate controls were buffer without enzyme for full effect and enzyme alone for no effect
# SSB-PriA inh: inhibitors of Klebsiella pneumoniae PriA binding to SSB C-terminal tail, primary screen, biochemical, AlphaScreen. 0.6% of 430,000 active. PriA–SSB C-terminal tail interaction (Klebsiella pneumoniae). AlphaScreen SSBct-PriA binding, biotinylated peptide. AID 1272365, 2023. inhibition, % at 33 µM; in the data active = inhibition mostly above about 37%, no sharp cut-off; inactive = mostly below about 20%;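 note: plate controls were negative control peptide for no effect and reference peptide for full effect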
# BoNTA LC inh 1: BoNT/A light chain protease inhibitors, confirmation, biochemical, flow cytometry, cherry pick 1; shares compounds with BoNT F protease; inhibition, % at 10 µM; AID 602139, 2011; 3% of 720 active; multiplex microsphere protease assay; in the data active = inhibition above about 32%
# BoNT-F LC CP1: BoNT/F light chain protease inhibitors, confirmation, biochemical, flow cytometry, cherry pick 1; multiplex microsphere protease cleavage assay; shares compounds with BoNT F protease; inhibition, % at 10 µM; AID 602140, 2011; 720 tested, under 10 active
# Anthrax LF CP1: Bacillus anthracis LF protease inhibitors, confirmation, biochemical, multiplex microsphere, cherry pick 1. 720 tested, under 10 active. shares compounds with BoNT F protease. inhibition, % at 10 µM. multiplex microsphere protease cleavage assay
# An asterisk follows results filed as active; ? = inconclusive; · = no result shown; ! = a repeat was not active. Compounds with a hit are over-represented: about 3.1% of the library has one in this group of screens. Unless noted, the rule behind the calls is not given here.
SMILES,Autofluor counter,BoNT-A LC inh2,Anthrax LF prot,BoNT F protease,SSB-PriA inh,BoNTA LC inh 1,BoNT-F LC CP1,Anthrax LF CP1
N#CCCn1cc(C(N)=O)c(-c2ccc3ccccc3c2)n1,3976,1,19,-28,-5,·,·,·
CC(C)c1nc2oc3c(NCCO)ncnc3c2c2c1COC(C)(C)C2,3544,-1,15,?,-9,·,·,·
Cc1cc2cc(CNC(=O)CCC(=O)O)ccc2[nH]1,5908,0,-10,-5,-9,-1,-5,-2
COc1ccc(-n2nc(C(=O)NCC(=O)N3CCN(c4ccccn4)CC3)c3ccccc3c2=O)cc1,22175*,?,-2,0,-8,·,·,·
CC(NC(=O)c1ccc(N(C)C)cc1)C(c1cccs1)N1CCN(C)CC1 (stereo not given),7681,0,-5,8,1,·,·,·
COc1cc(NC(=O)CCn2c(=O)[nH]c3ccsc3c2=O)cc(OC)c1,4712,4,4,41*,1,0,-3,-4
NNc1nccc(Nc2ccccc2C(=O)O)n1,2060,-2,-1,-4,59*,·,·,·
COc1ccc2nc(NC(=O)CSC(C)C(=O)Nc3cc(C)on3)sc2c1 (stereo not given),4402,85*,?,?,-5,1,-1,2
Cn1nnc2c(SCC(=O)Nc3ccc(F)c(Cl)c3)ncnc21,·,·,·,·,-4,·,·,·
O=C(Cc1ccccc1)NN=C/C=C/c1cccc([N+](=O)[O-])c1,·,·,·,·,-15,·,·,·
CC(/C=N/NC(=O)c1cccs1)=C\c1ccco1,4223,0,-1,-8,·,·,·,·
CN1CCCCCC1=Nc1ccc([N+](=O)[O-])cc1,2847,0,1,39*,-2,·,·,·
CCOC(=O)CCCCC(=O)c1[nH]c(=O)[nH]c1Cn1cnc2ccccc21,5662,5,-6,34,-7,0,-10,-3
Clc1ccccc1-c1ncc2ccccn12,4716,29,22,1,11,2,8,1
Fc1ccc(Nc2nc3ccccc3[nH]2)cc1,·,·,·,·,3,·,·,·
Cc1c(C(=O)N2CCCCC2)oc2ccccc12,3468,0,2,2,-11,·,·,·
NC(=O)C(c1ncc(C(F)(F)F)cc1Cl)c1c(Cl)cccc1Cl (stereo not given),?,?,?,48*,-10,0,-3,5
CC1=CC(C)(C)N(C(=O)c2ccccc2)c2ccc(C)cc21,3282,0,-4,-11,2,·,·,·
CS(=O)(=O)N1CCc2cc(C(=O)Nc3ccc(O)cc3)ccc21,4162,1,-9,56*,-11,0,-7,-3
CCc1ccc(OCc2nnc(SCC(=O)Nc3cccc(C(=O)N4CCOCC4)c3)o2)cc1,2064,5,1,46*,-9,1,0,0
O=C(Cc1csc(Nc2ccc(F)cc2)n1)Nc1ccc2c(c1)OCCO2,·,·,·,·,6,·,·,·
O=C(CCc1nc(-c2ccccc2Cl)no1)NCC1CCCO1 (stereo not given),4108,-1,-5,-12,-13,·,·,·
CCN(CC)C(=C(Cl)Cl)C(=C1NCCN1)[N+](=O)[O-],·,·,·,·,1,·,·,·
O=C(NCc1cccnc1)c1noc2c1CCCCC2,10589,1,0,1,4,·,·,·
COCC(C)NS(=O)(=O)c1ccc(C(=O)NCCCn2ccc3ccccc32)cc1 (stereo not given),3119,0,-1,15,0,2,-8,3
SMILES,Autofluor counter,BoNT-A LC inh2,Anthrax LF prot,BoNT F protease,SSB-PriA inh,BoNTA LC inh 1,BoNT-F LC CP1,Anthrax LF CP1
CCCCNC(=O)Nc1ccc2c(c1)N(C)C(=O)c1ccccc1S2,3491,-3,-4,-16,-3,·,·,·
Clc1ccc(Cc2ccc(SCc3ccccc3)nn2)c(Cl)c1,?,21,22,43*,-55,0,2,-1
CCCNC(=O)c1ccccc1NC(=O)c1ccccc1N(C)S(=O)(=O)c1ccc(C)cc1,12100,-1,1,38*,3,-1,-1,-1
O=C(c1ccccc1)N1CCN(Cc2cccc(Oc3ccccc3)c2)CC1,2577,4,0,38*,-11,-1,-2,1
CCCN(CCO)Cc1ccc(Cl)c(Cl)c1,7961,0,-2,4,-29,·,·,·
CCc1ccc2nc(N(CCN(CC)CC)C(=O)Cc3ccc4c(c3)OCO4)sc2c1,·,·,·,·,-6,·,·,·
CC(=O)c1sc2nc(-c3cccs3)ccc2c1N,7582,34*,8,17,-9,24,2,11
CCN(CC)CCCn1c(=S)[nH]c2cc(C(=O)OC)ccc2c1=O,23192*,1,-1,-3,-22,·,·,·
CCC(=O)Nc1ccc(C(=O)NCCNS(=O)(=O)c2ccc(F)cc2)cc1,·,·,·,·,-11,·,·,·
Cn1c(SCC(=O)N2CCCC2)nc2ccccc2c1=O,10661,1,1,9,1,·,·,·
O=C(Nc1ccc(Cl)cc1-c1nc2ccccc2[nH]c1=O)c1ccccc1F,·,·,·,·,-3,·,·,·
CCC(Sc1nc2cc3c(cc2c(=O)n1Cc1ccco1)OCO3)C(=O)NCCOC (stereo not given),5792,0,-8,-11,-5,·,·,·
COCCCNc1oc(-c2cccs2)nc1S(=O)(=O)c1ccc(C)cc1,4265,2,0,39*,-2,-2,-4,0
Cc1nc2ccccn2c1C(=O)O,·,·,·,·,-8,·,·,·
Cc1cc2cc(CNC(=O)c3ccc4c(c3)OCO4)ccc2n1C,1744,65*,-50,-86,39*!,7,-11,3
Cc1cc(C)nc(SCc2ccc(Cl)cc2)n1,3562,2,32*,-12,-16,0,-3,2
COc1ccc(S(=O)(=O)NCC2CCN(Cc3ccccc3)CC2)cc1C,·,·,·,·,-5,·,·,·
Cc1n[nH]c(C)c1CCNC(=O)C1CCC(=O)N(CCc2cccc(F)c2)C1 (stereo not given),?,13,-1,35*,-4,0,-4,-1
CC1(C)Cc2c(C#N)c(SCC(=O)c3ccccc3)nc(N3CCOCC3)c2CS1,4781,0,-3,37*,-16,-1,-2,-4
O=C(CSc1nncn1-c1ccccc1)c1c[nH]c2ccccc12,4658,53*,15,-14,0,10,-14,12
